According to PMC10812921, “Transcriptional Coactivator BOB1 (OBF1, OCA-B) Modulates the Specificity of DNA Recognition by the POU-Domain Factors OCT1 and OCT2 in a Monomeric Configuration”:

Experiments:
[1] = biological target: POU1 (OCT1 POU domain) (human, UniProt P14859 260-458); experiment: EMSA-SELEX-seq; no BOB1; 20 mM Tris-HCl pH 7.6, 140 mM NaCl, 10% glycerol, 0.5 mM EDTA, 0.05% Triton X-100, 0.1 mg/mL BSA, 0.1 mg/mL poly(dI-dC), 5 mM DTT, room temperature, 20 min; high values mean tight binding; settings: protein: recombinant; dsDNA, one strand shown
Chain of POU1 (OCT1 POU domain) (P14859 260-458): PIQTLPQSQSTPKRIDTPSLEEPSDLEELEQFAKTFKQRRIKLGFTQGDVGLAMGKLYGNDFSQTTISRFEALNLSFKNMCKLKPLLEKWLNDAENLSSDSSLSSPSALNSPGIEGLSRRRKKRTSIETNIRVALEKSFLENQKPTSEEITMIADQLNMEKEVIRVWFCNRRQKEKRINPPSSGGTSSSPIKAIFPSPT
Outline: (§1)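 In this selection, tagged POU-domain proteins from E. coli BL21, purified under denaturing conditions and renatured, were bound to a PCR-amplified double-stranded random 35-nt library with or without coactivator protein. Reactions held 30 ng protein, 300 ng library and, where used, 28 ng coactivator protein in 20 μL Tris–HCl pH 7.6 binding buffer for 20 min at RT. Complex bands were cut from native 6% PAGE, eluted and PCR-amplified over four rounds, then Illumina-sequenced, and binding preference is the percentage of sequenced 8-mers matching a motif pattern.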

[2] = biological target: T1, POU2 (OCT2 POU domain) (human, UniProt P09086 175-386); experiment: as above; settings: protein: recombinant; dsDNA, one strand shown
T1 sequence: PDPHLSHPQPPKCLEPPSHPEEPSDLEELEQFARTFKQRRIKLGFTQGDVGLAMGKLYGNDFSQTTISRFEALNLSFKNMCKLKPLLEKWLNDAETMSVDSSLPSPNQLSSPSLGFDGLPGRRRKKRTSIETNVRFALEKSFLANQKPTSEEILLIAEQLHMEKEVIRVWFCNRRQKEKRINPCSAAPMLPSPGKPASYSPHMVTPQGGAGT
Outline: as §1

[3] = biological target: POU1 (OCT1 POU domain);BOB1 (OBF1, OCA-B) (human;human, UniProt P14859;Q16633 260-458;1-256, |); experiment: EMSA-SELEX-seq; with BOB1 (ternary complex band); 20 mM Tris-HCl pH 7.6, 140 mM NaCl, 10% glycerol, 0.5 mM EDTA, 0.05% Triton X-100, 0.1 mg/mL BSA, 0.1 mg/mL poly(dI-dC), 5 mM DTT, room temperature, 20 min; high values mean tight binding; settings: protein: recombinant;recombinant; copies: 1;1; dsDNA, one strand shown
Outline: as §1

[4] = biological target: T2, POU2 (OCT2 POU domain);BOB1 (OBF1, OCA-B) (human;human, UniProt P09086;Q16633 175-386;1-256, |); experiment: as above; settings: protein: recombinant;recombinant; copies: 1;1; dsDNA, one strand shown
T2 sequence 1: T1 sequence
T2 sequence 2: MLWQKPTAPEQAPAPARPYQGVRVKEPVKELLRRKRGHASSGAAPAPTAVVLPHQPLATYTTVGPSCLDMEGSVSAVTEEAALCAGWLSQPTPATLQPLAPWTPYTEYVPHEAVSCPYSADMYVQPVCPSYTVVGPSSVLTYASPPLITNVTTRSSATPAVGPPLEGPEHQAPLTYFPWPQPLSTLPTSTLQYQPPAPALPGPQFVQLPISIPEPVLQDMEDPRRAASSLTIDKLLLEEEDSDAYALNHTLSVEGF
Outline: as §1

Row | Sequence | binding signal [1] | binding signal [2] | binding signal [3] | binding signal [4]
1 | ACTAAAAT | 0.0805 % of ANNNNAAN 8-mers | 0.0714 % of ANNNNAAN 8-mers | 0.0663 % of ANNNNAAN 8-mers | 0.0528 % of ANNNNAAN 8-mers
2 | ATGTTAAA | 0.212 % of ANNNNAAN 8-mers | 0.216 % of ANNNNAAN 8-mers | 0.0956 % of ANNNNAAN 8-mers | 0.0892 % of ANNNNAAN 8-mers
3 | AGACCAAT | 0.0275 % of ANNNNAAN 8-mers | 0.0219 % of ANNNNAAN 8-mers | 0.0261 % of ANNNNAAN 8-mers | 0.033 % of ANNNNAAN 8-mers
4 | ACCAAAAC | 0.0168 % of ANNNNAAN 8-mers | 0.0242 % of ANNNNAAN 8-mers | 0.032 % of ANNNNAAN 8-mers | 0.0206 % of ANNNNAAN 8-mers
5 | AAGGAAAT | 0.199 % of ANNNNAAN 8-mers | 0.157 % of ANNNNAAN 8-mers | 0.288 % of ANNNNAAN 8-mers | 0.171 % of ANNNNAAN 8-mers
6 | ACGTAAAG | 0.0416 % of ANNNNAAN 8-mers | 0.0409 % of ANNNNAAN 8-mers | 0.0667 % of ANNNNAAN 8-mers | 0.0479 % of ANNNNAAN 8-mers
7 | AGCTGAAG | 0.0187 % of ANNNNAAN 8-mers | 0.0265 % of ANNNNAAN 8-mers | 0.025 % of ANNNNAAN 8-mers | 0.0223 % of ANNNNAAN 8-mers
8 | AGGGGAAG | 0.0557 % of ANNNNAAN 8-mers | 0.0673 % of ANNNNAAN 8-mers | 0.0507 % of ANNNNAAN 8-mers | 0.057 % of ANNNNAAN 8-mers
9 | ACCCAAAG | 0.0198 % of ANNNNAAN 8-mers | 0.0184 % of ANNNNAAN 8-mers | 0.0203 % of ANNNNAAN 8-mers | 0.0206 % of ANNNNAAN 8-mers
10 | ATGGGAAT | 0.117 % of ANNNNAAN 8-mers | 0.128 % of ANNNNAAN 8-mers | 0.0995 % of ANNNNAAN 8-mers | 0.116 % of ANNNNAAN 8-mers
11 | ACACGAAA | 0.0332 % of ANNNNAAN 8-mers | 0.027 % of ANNNNAAN 8-mers | 0.0386 % of ANNNNAAN 8-mers | 0.0215 % of ANNNNAAN 8-mers
12 | AACCGAAT | 0.0412 % of ANNNNAAN 8-mers | 0.0363 % of ANNNNAAN 8-mers | 0.0324 % of ANNNNAAN 8-mers | 0.0487 % of ANNNNAAN 8-mers
13 | ATTGAAAA | 0.09 % of ANNNNAAN 8-mers | 0.076 % of ANNNNAAN 8-mers | 0.0925 % of ANNNNAAN 8-mers | 0.0627 % of ANNNNAAN 8-mers
14 | AATGAAAG | 0.0751 % of ANNNNAAN 8-mers | 0.088 % of ANNNNAAN 8-mers | 0.0901 % of ANNNNAAN 8-mers | 0.0718 % of ANNNNAAN 8-mers
15 | ACTTGAAC | 0.0183 % of ANNNNAAN 8-mers | 0.0207 % of ANNNNAAN 8-mers | 0.018 % of ANNNNAAN 8-mers | 0.0314 % of ANNNNAAN 8-mers
16 | ATCACAAG | 0.0225 % of ANNNNAAN 8-mers | 0.0334 % of ANNNNAAN 8-mers | 0.0328 % of ANNNNAAN 8-mers | 0.0446 % of ANNNNAAN 8-mers
17 | ATGCCAAC | 0.0225 % of ANNNNAAN 8-mers | 0.0293 % of ANNNNAAN 8-mers | 0.025 % of ANNNNAAN 8-mers | 0.0124 % of ANNNNAAN 8-mers
18 | ACAAGAAA | 0.0366 % of ANNNNAAN 8-mers | 0.0437 % of ANNNNAAN 8-mers | 0.0386 % of ANNNNAAN 8-mers | 0.0322 % of ANNNNAAN 8-mers
19 | ATAACAAG | 0.0458 % of ANNNNAAN 8-mers | 0.0621 % of ANNNNAAN 8-mers | 0.0355 % of ANNNNAAN 8-mers | 0.0462 % of ANNNNAAN 8-mers
20 | AGAATAAC | 0.0534 % of ANNNNAAN 8-mers | 0.0673 % of ANNNNAAN 8-mers | 0.0312 % of ANNNNAAN 8-mers | 0.0487 % of ANNNNAAN 8-mers
21 | ACAAAAAT | 0.0938 % of ANNNNAAN 8-mers | 0.0667 % of ANNNNAAN 8-mers | 0.114 % of ANNNNAAN 8-mers | 0.0768 % of ANNNNAAN 8-mers
22 | AACACAAT | 0.0351 % of ANNNNAAN 8-mers | 0.0351 % of ANNNNAAN 8-mers | 0.0293 % of ANNNNAAN 8-mers | 0.0421 % of ANNNNAAN 8-mers
23 | ACGGAAAT | 0.087 % of ANNNNAAN 8-mers | 0.099 % of ANNNNAAN 8-mers | 0.142 % of ANNNNAAN 8-mers | 0.0792 % of ANNNNAAN 8-mers
24 | AACAGAAC | 0.0183 % of ANNNNAAN 8-mers | 0.0242 % of ANNNNAAN 8-mers | 0.018 % of ANNNNAAN 8-mers | 0.0231 % of ANNNNAAN 8-mers
25 | AAATTAAT | 0.415 % of ANNNNAAN 8-mers | 0.478 % of ANNNNAAN 8-mers | 0.244 % of ANNNNAAN 8-mers | 0.287 % of ANNNNAAN 8-mers
26 | ATACCAAG | 0.0252 % of ANNNNAAN 8-mers | 0.0334 % of ANNNNAAN 8-mers | 0.0238 % of ANNNNAAN 8-mers | 0.0305 % of ANNNNAAN 8-mers
27 | ATACCAAC | 0.0244 % of ANNNNAAN 8-mers | 0.0276 % of ANNNNAAN 8-mers | 0.0242 % of ANNNNAAN 8-mers | 0.0215 % of ANNNNAAN 8-mers
28 | AAGACAAG | 0.0259 % of ANNNNAAN 8-mers | 0.0305 % of ANNNNAAN 8-mers | 0.0261 % of ANNNNAAN 8-mers | 0.0281 % of ANNNNAAN 8-mers
29 | AGCAAAAA | 0.0831 % of ANNNNAAN 8-mers | 0.0604 % of ANNNNAAN 8-mers | 0.11 % of ANNNNAAN 8-mers | 0.0644 % of ANNNNAAN 8-mers
